PubChem BioAssay AID430 (Sanford-Burnham Center for Chemical Genomics, 2006)
Out of some 63,000 compounds screened, about 1,100 (1.7%) were called active. Rule as the data show it: active = cytotoxicity above about 50%; inactive = the rest. Only a selection was taken, and actives are over-represented in it overall. Measured potencies and affinities stand elsewhere.

Assay: HPDE-C7 pancreatic duct cell viability loss – fluorescence, HTS (AID 430);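 also: cells exposed to compound for 48 hours before viability readout; 0% = vehicle and 100% = reference cytotoxic drug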
Details: HPDE-C7 pancreatic duct cells viability, at 10 µM, stronger effect = higher value

| Compound | cytotoxicity |
| --- | --- |
| Cc1ccc2c(c1)NC(=O)C(CC(=O)N(C)Cc1ccccc1)O2 (stereo not given) | 1.5% (inactive) |
| COc1cc2c(O)c3c(c(-c4ccc5c(c4)OCO5)c2cc1OC)C(=O)OC3 | 82.2% (active) |
| CC(C)(C)c1cc(CN2CCN(CCO)CC2)cc(C(C)(C)C)c1O | -9.7% (inactive) |
| COc1ccc(-c2noc(CCC(=O)N3CCN(Cc4ccccc4)CC3)n2)cc1 | -6.2% (inactive) |
| COc1ccccc1NC(=O)C1=C(C)Nc2ncnn2C1c1cccs1 (stereo not given) | 3.3% (inactive) |
| CCOC(=O)Cc1csc(NS(=O)(=O)c2ccc3c4c(cccc24)C(=O)N3CC)n1 | 8.7% (inactive) |
| CS(=O)(=O)N1CCc2cc(S(=O)(=O)Nc3ccc4oc5c(c4c3)CCCC5)ccc21 | 80% (active) |
| O=C(CSc1n[nH]c(=O)[nH]c1=O)c1ccccc1 | 5% (inactive) |
| CCN(CCCNC(=O)C1CCN(S(=O)(=O)CC)CC1)c1ccccc1 | -4% (inactive) |
| CCCNC(=O)NC(=O)COC(=O)c1ccc(OC)c(S(=O)(=O)N2CCCc3ccccc32)c1 | 0.1% (inactive) |
| COc1ccc(-c2nc(SCC(=O)NCc3ccco3)c(-c3ccccc3)[nH]2)cc1OC | -5.2% (inactive) |
| COc1ccc(OC)c(C2CC(=O)c3c([nH]c(C(=O)OCC4CCCO4)c3C)C2)c1 (stereo not given) | 8.2% (inactive) |
| CCOC(=O)c1[nH]c2ccc(F)cc2c1NC(=O)CN1CCc2cc(OC)c(OC)cc2C1 | -3.8% (inactive) |
| CCC(CC)C(=O)Nc1cc(=O)n(C)c(=O)n1C | -10.5% (inactive) |
| CCOC(=O)N1CCC(NCCNC(=O)c2cccs2)CC1 | -6.4% (inactive) |
| COc1ccc(-c2cc(C(F)(F)F)nc(SCC(=O)Nc3cc(C)on3)n2)cc1 | -21.7% (inactive) |
| CC1(C)Cc2c(C#N)c(N3CCOCC3)nc(Cc3ccccc3)c2CO1 | 46.8% (inactive) |
| O=C(Nc1nc2c(s1)CCc1ccccc1-2)c1ccco1 | 15.6% (inactive) |
| COc1ccc(N2CCN(CC(=O)Nc3nnc(-c4ccccc4)s3)CC2)cc1 | 50.3% (active) |
| O=S(=O)(Nc1nnc(-c2ccccc2)s1)c1ccc(Cl)cc1 | 8.8% (inactive) |
| c1coc(-c2nc3nc4ccccc4n3nc2-c2ccco2)c1 | 77.5% (active) |
| CCOc1ccc(S(=O)(=O)Nc2cc(Cl)ccc2O)cc1 | 67.2% (active) |

| Compound | cytotoxicity |
| --- | --- |
| CC(C)CC(=O)Nc1ccc(-c2cn3ccsc3n2)cc1 | 51.9% (active) |
| CSCSC1=C(C#N)C(c2ccc(Cl)cc2)C(C(C)=O)=C(C)N1 (stereo not given) | -18.3% (inactive) |
| CSc1nsc(SCc2ccc(F)cc2)n1 | -4.1% (inactive) |
| C=CCn1c(N)cc(=O)nc1SCC(=O)Nc1ccccc1 | -16% (inactive) |
| Cc1cc(C(=O)N2CCN(S(C)(=O)=O)CC2)sc1-c1ccccc1 | -3% (inactive) |
| Cc1occc1C(=O)NCc1ccc2c(c1)OCO2 | 42.9% (inactive) |
| CN(c1ccc(C(=O)NCc2ccco2)cc1)S(C)(=O)=O | 0.7% (inactive) |
| COC(=O)C(C(=O)OC)C(C(C)C)C(C(=O)OC)C(=O)OC | 5.9% (inactive) |
| Cc1noc(C(=O)Nc2ccc3c(c2)OCO3)c1Cl | 19.1% (inactive) |
| COc1cccc(Oc2cn[nH]c2-c2ccc(O)cc2O)c1 | 36% (inactive) |
| Cc1ccccc1-c1nnc2s/c(=C\c3ccc(N(C)C)cc3)c(=O)n12 | 2.2% (inactive) |
| C1=C(CCNc2ncnc3nc[nH]c23)CCCC1 | 0% (inactive) |
| Cc1cccc(Cn2cnc3c(nnn3Cc3ccc(F)cc3)c2=O)c1 | 1.3% (inactive) |
| CCOc1ccc2nc(NCCNC(=O)C3CC3)c(C)cc2c1 | -13.7% (inactive) |
| COc1ccc(-c2cc(-c3ccccc3O)[nH]n2)cc1OC | 51.6% (active) |
| CCOC(=O)CSc1nc(N)cc(=O)[nH]1 | -12% (inactive) |
| CCCc1nc2ccccc2c(C(=O)OC2CCOC2=O)c1CC (stereo not given) | -7.5% (inactive) |
| COc1cc(S(=O)(=O)Nc2cccnc2)ccc1F | -3.6% (inactive) |
| Cc1cccc(-c2nnc(NC(=O)c3ccc(Cl)cc3)o2)c1 | 79.5% (active) |
| COc1ccc2nc3c(cc2c1)c(NC(=O)c1cccs1)nn3CC(C)C | 50.8% (active) |
| CCCC(=O)NCCCc1nc2ccccc2n1CC | -20.4% (inactive) |
| O=C(NCc1ccco1)c1sc(=S)n2c1[nH]c(=O)c1ccccc12 | 82.7% (active) |

| Compound | cytotoxicity |
| --- | --- |
| CC(C)(C)c1ccccc1NC(=O)c1ccco1 | 15% (inactive) |
| Cc1ccc(S(=O)(=O)NC(=O)Nn2c(C)nnc2C)cc1 | -7.7% (inactive) |
| C/C=C(/C(=C/C)c1ccc(O)cc1)c1ccc(O)cc1 | 106% (active) |
| COc1ccccc1N1C(=O)C2C3C=CC(C3)C2C1=O (stereo not given) | -6% (inactive) |
| CCn1ncc(C2=NOC(C(=O)NCc3ccc(Cl)cc3)C2)c1C (stereo not given) | 65.1% (active) |
| O=C(NC1CCCCC1)C(c1ccc(F)cc1)N(Cc1ccco1)C(=O)Cn1nnc2ccccc21 (stereo not given) | -13.1% (inactive) |
| COc1ccccc1Nc1nc(C2(C)CCC(=O)O2)cs1 (stereo not given) | 6.8% (inactive) |
| Cc1nnc(SCCn2c(N3CCN(C)CC3)nc3c2c(=O)n(C)c(=O)n3C)s1 | -5.2% (inactive) |
| Cc1cccc(S(=O)(=O)C(C#N)c2nc3ccccc3nc2N2CC(C)OC(C)C2)c1 (stereo not given) | 7.1% (inactive) |
| O=C(COc1ccccc1)N1CCN(C(=O)c2cccc(F)c2)CC1 | -40.5% (inactive) |
| CCOc1cccc(-c2nnc3n2N=C(c2cc(OC)ccc2OC)CS3)c1 | 28.5% (inactive) |
| Cc1nc2ccc(S(=O)(=O)NCC(=O)N3CCC(C)CC3)cc2s1 | -1% (inactive) |
| Cc1c(-c2nc(N)nc(Nc3ccc(F)cc3)n2)oc2ccccc12 | 6.3% (inactive) |
| CC(=NCc1ccccc1)C1=C(O)COC1=O | 2.9% (inactive) |
| Cn1cc(C(=O)NCCN2CCN(c3cccc(Cl)c3)CC2)c2c3ccccc3n(C)c2c1=O | -12.1% (inactive) |
| CC(C)Cn1c(CN2CCN(c3ccccc3F)CC2)nc2c1c(=O)[nH]c(=O)n2C | -0.6% (inactive) |
| O=S(=O)(c1ccccc1)C1(S(=O)(=O)c2ccccc2)CCCC1 | -3.4% (inactive) |
| CCCOC(=O)c1[nH]c2c(c1C)C(=O)CC(c1ccc(OC)c(OC)c1)C2 (stereo not given) | -5.7% (inactive) |
| Cc1[nH]nc(-c2ccc(O)cc2O)c1Oc1ccccc1 | 69.8% (active) |
| COc1ccc(-c2nc3cc(NC(=O)c4ccc5c(c4)OCO5)ccc3o2)cc1 | 1.2% (inactive) |
| O=C(O)C1CC(=O)N(c2ccc(F)cc2)C1 (stereo not given) | -16.5% (inactive) |
